Screening data as filed in PubChem BioAssay.
CFTR F508del cor – F508del CFTR correction, initial screen, CFBE line, single point; CFBE cells, YFP halide quenching; stimulated with forskolin plus potentiator P3; % fluorescence drop versus neutral controls; activity (quench increase), % at 7.58 µM; 0.36% of 350,000 active; AID 720511, 2013;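 active = mean added fluorescence quench of at least 8% versus neutral control, with both replicates also reaching 8%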;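 note: cells transiently co-express mutant CFTR-F508del with the halide-sensitive YFP; corrector assay measuring rescue of mutant channel to the surface after 24 h compound exposure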
PAX8 inh HTS – inhibitors of PAX8-driven TPO luciferase reporter, primary screen, RMG-I cells, single concentration; SteadyGlo, 24 h; inhibition, % at 12.6 µM; 1.2% of 360,000 active; AID 652154, 2013;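 active = mean replicate inhibition at least 60% with every replicate also reaching 60%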;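 note: luciferase light reporting Pax8 driven TPO promoter activity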
FXN GAA850 act – FXN promoter activators, primary screen, cell-based, luciferase luminescence, HEK293 lucGAA850. 0.56% of 360,000 active. activation, % at 6 µM. HEK293 lucGAA850 FXN promoter luciferase reporter, 24 h; percent of 10 µM SAHA response;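 active = activation above the average of all compounds screened plus 3 SD, cutoff fixed separately per campaign, cut at about 7.5% in these data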
EWS-Fli block – EWS/Fli-driven NR0B1 reporter inhibitors, primary screen, A673 cells, NR0B1 luciferase, luminescence, MLPCN library | viability-normalised | 0.67% of 350,000 active | inhibition, % at 12.6 µM | AID 651661, 2012;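 active = mean inhibition of at least 50% after viability correction, with every replicate also passing that limit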;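 note: firefly luciferase signal divided by Alamar Blue viability fluorescence both relative to DMSO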
HIV Env fusion – inhibitors of HIV-1 Env-driven cell-cell fusion, primary screen, HeLa-JRFL effector, CEM21 target cells, luciferase; inhibition, % at 12.3 µM; 1.1% of 360,000 active; AID 651610, 2012;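 active = mean replicate inhibition score of at least 50 and every replicate individually at or above 50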
Large screens that a line does not name were inactive; [ ] = another dose, or the depositor's remark. Only some compounds are listed: those with a hit (about 2.5% of all), similar ones and a draw of the others.

O=C(C1CCC1)N1C[C@H]2[C@@H](c3ccccc31)[C@H](CO)N2C(=O)c1ccccc1F	none (no result: FXN GAA850 act, HIV Env fusion)
CCN(CC)c1ccc(/C=C(/C#N)c2nc3ccc(C)cc3[nH]2)c(OC(C)C)c1	CFTR F508del cor 17.5 (no result: PAX8 inh HTS, HIV Env fusion)
Cc1noc(C)c1S(=O)(=O)Nc1ccc2c(c1)C(=O)N([C@H](C)CO)C[C@H](C)[C@H](CN(C)C)OCCCC[C@H](C)O2	none (no result: FXN GAA850 act)
O=C(OC1CCCCC1)c1ccc(NC(=O)C2CCCCC2)cc1	none (no result: CFTR F508del cor, PAX8 inh HTS, EWS-Fli block, HIV Env fusion)
Cc1cc(O)cc2c1C1CCC3(C)C(=O)CCC3C1C=C2 (stereo not drawn)	CFTR F508del cor 8.3
COc1cc(-c2cccc([C@H]3[C@@H]4C=CC[C@@H](C)[C@@H]4C(=O)N3Cc3ccccc3)c2)cc(OC)c1OC	HIV Env fusion 47.0
Nc1nonc1C(=O)NCCNCc1cc(Br)ccc1OCc1ccc(F)cc1	HIV Env fusion 67 (no result: CFTR F508del cor, PAX8 inh HTS, EWS-Fli block)
CC(C)(C)n1nnnc1C(c1cccs1)N(Cc1cccnc1)Cc1ccccc1Cl (stereo not drawn)	none (no result: CFTR F508del cor, PAX8 inh HTS, EWS-Fli block)
Cc1cc(C(=O)Nc2ccc3c(c2)C(=O)N(C)[C@@H]2CC[C@H](CC(=O)NCc4ccc(-c5ccccc5)cc4)O[C@@H]2CO3)no1	PAX8 inh HTS 80.3, EWS-Fli block inconclusive (no result: CFTR F508del cor, FXN GAA850 act)
CC(C)(C)c1ccc(S(=O)(=O)NCc2ccc(C(=O)NCc3ccccn3)cc2)cc1	none (no result: CFTR F508del cor)
COc1ccc(S(=O)(=O)N(C)C[C@@H]2Oc3c(NC(=O)Nc4ccccc4)cccc3C(=O)N([C@@H](C)CO)C[C@@H]2C)cc1	none (no result: FXN GAA850 act)
COc1ccccc1NC(=O)Nc1cnccn1	none (no result: CFTR F508del cor)
CCCNC(=O)Nc1ccc2c(c1)C(=O)N(C)[C@@H]1CC[C@@H](CC(=O)O)O[C@H]1CO2	none (no result: FXN GAA850 act)
COc1cc(/C=C/C(=O)N2CCC=CC2=O)cc(OC)c1OC	PAX8 inh HTS 105, EWS-Fli block 70
C[C@H](CO)N1C[C@H](C)[C@@H](CN(C)S(=O)(=O)c2cn(C)cn2)Oc2ccc(NC(=O)Nc3cccc4ccccc34)cc2C1=O	none (no result: PAX8 inh HTS, FXN GAA850 act, HIV Env fusion)
COc1ccc(C)c2sc(N(CCCN(C)C)C(=O)c3ccc(S(=O)(=O)N4CCc5ccccc5C4)cc3)nc12	PAX8 inh HTS inconclusive, EWS-Fli block 58.2, HIV Env fusion 91.9
O=C(C[C@H]1CC[C@H]2[C@@H](COC[C@@H](O)CN2S(=O)(=O)c2cccc(Cl)c2)O1)Nc1ccc(-c2ccccc2)cc1	PAX8 inh HTS 87 (no result: FXN GAA850 act, HIV Env fusion)
Cc1ccc(S(=O)(=O)CCC(=O)c2ccc(F)cc2)cc1	PAX8 inh HTS 95.5 (no result: EWS-Fli block)
COc1ccc(CN(C)C[C@@H]2Oc3c(NC(=O)C4CCCCC4)cccc3C(=O)N([C@@H](C)CO)C[C@@H]2C)cc1	none (no result: FXN GAA850 act)
CCCCNc1c(-c2ccc(SC(C)CC)c(OC)c2)nc2ccc(C)cn12 (stereo not drawn)	CFTR F508del cor 8.3, PAX8 inh HTS inconclusive
O=C(Nc1ccc(Cn2cccn2)cc1)c1ccc(COc2ccc(Br)cc2)cc1	none (no result: CFTR F508del cor, PAX8 inh HTS, EWS-Fli block, HIV Env fusion)
C=C1C(=O)O[C@H]2[C@@H]1CC/C(CO)=C\CC[C@@]1(C)O[C@@H]21	PAX8 inh HTS 83.1 (no result: FXN GAA850 act)
Cc1ccc(S(=O)(=O)N2CCOCC2)cc1NC(=O)COC(=O)c1ccc(Cl)nc1	CFTR F508del cor 10 (no result: HIV Env fusion)
Cc1ccc(-n2ncc3c(NCc4cccnc4)ncnc32)c(C)c1	HIV Env fusion 58 (no result: CFTR F508del cor, EWS-Fli block)
N#Cc1ccc(NC(=O)Nc2ccc(Oc3ccc(NC(=O)Nc4ccc(C#N)cc4)cc3)cc2)cc1	PAX8 inh HTS 72.7, HIV Env fusion 64.2
O=C(O)Cn1c(=O)cnc2ccccc21	none (no result: CFTR F508del cor, PAX8 inh HTS, EWS-Fli block)
O=C(C[C@@H]1C=C[C@@H](NC(=O)Nc2ccc3c(c2)OCO3)[C@H](CO)O1)NCc1ccc(F)cc1	HIV Env fusion 59[16.7 µM] (no result: FXN GAA850 act)
N#Cc1cccc(-c2ccc3c(c2)[C@@H]2[C@@H](CCN2C(=O)c2ccncc2)[C@@H](CO)N3)c1	none (no result: FXN GAA850 act, HIV Env fusion)
CCN1[C@H](C(=O)NCc2cccc(OC)c2)[C@@H](CO)[C@@H]2Cn3c(ccc(C4=CCCC4)c3=O)[C@@H]21	none (no result: CFTR F508del cor, FXN GAA850 act)
COc1ccccc1C(=O)Nc1nc2ccccc2[nH]1	PAX8 inh HTS 129, EWS-Fli block 92, HIV Env fusion 73
CN(C)C(=O)[C@H]1[C@H](CO)[C@H]2Cn3c(ccc(C4=CCCC4)c3=O)[C@@H]1N2Cc1ccccn1	none (no result: FXN GAA850 act)
Cc1cc(C)nc(N/N=C/c2ccccc2Cl)n1	none
CC(=O)c1sc(NC(=O)CCS(=O)(=O)c2ccc(Cl)cc2)nc1C	PAX8 inh HTS 89.3
COc1ccc(NC(=O)N(C)C[C@H]2Oc3c(NC(=O)c4cc(C)nn4C)cccc3C(=O)N([C@H](C)CO)C[C@@H]2C)cc1	none (no result: FXN GAA850 act, EWS-Fli block)
COc1ccc(CCN2C(=O)CSC2c2ccc(OC)c(OC)c2)cc1OC (stereo not drawn)	none (no result: CFTR F508del cor)
CCc1ccc(N(C(=O)c2snc(C(N)=O)c2N)C(C(=O)NCCC(C)C)c2c[nH]c3ccccc23)cc1 (stereo not drawn)	HIV Env fusion 118.0 (no result: CFTR F508del cor, EWS-Fli block)
COc1cc(C(C#N)N2N=C(c3ccccc3)CC2c2ccccc2)ccc1O (stereo not drawn)	none (no result: CFTR F508del cor, PAX8 inh HTS, EWS-Fli block)
COc1ccc(OC)c(N(CCN2C(=O)c3ccccc3C2=O)C(=O)CCl)c1	PAX8 inh HTS 103.8, EWS-Fli block inconclusive
CCc1c(C)nc2ncnn2c1NCCc1ccc(OC)cc1	CFTR F508del cor 10.6 (no result: PAX8 inh HTS, HIV Env fusion)
C[C@@H]1CCCCO[C@H](CN(C)C(=O)NC2CCCCC2)[C@H](C)CN([C@@H](C)CO)C(=O)c2cc(NC(=O)Nc3ccc(C(F)(F)F)cc3)ccc2O1	PAX8 inh HTS 71 (no result: FXN GAA850 act)
C=CC[C@@H](CC(=O)N(CCO)Cc1ccccc1)C(=O)N[C@@H](COC(=O)[C@@H](CC=C)Cc1ccc(F)cc1)Cc1c[nH]c2ccccc12	none
COc1ccc(/C=C/C(=O)OCC(=O)Nc2ccc(C)cc2)cc1S(=O)(=O)N1CCOCC1	PAX8 inh HTS 76.3 (no result: HIV Env fusion)
O=C1C=CCCN1C(=O)/C=C/c1ccccc1Cl	EWS-Fli block 62 (no result: FXN GAA850 act)
COc1ccc(S(=O)(=O)N(C)C[C@H]2Oc3ccc(N(C)C)cc3C(=O)N([C@H](C)CO)C[C@H]2C)cc1	none (no result: FXN GAA850 act)
CN1C(=O)c2cc(NS(=O)(=O)c3ccc(F)cc3)ccc2OC[C@H]2O[C@@H](CC(=O)Nc3cccc4ccccc34)CC[C@@H]21	none (no result: CFTR F508del cor, FXN GAA850 act)
CN1c2ccc(-c3ccc(C#N)cc3)cc2[C@@H]2[C@@H](CCN2C(=O)NC2CCCCC2)[C@H]1CO	none (no result: FXN GAA850 act)
COc1ccc(C2c3ccc4ccccc4c3Oc3ncn(CCCN(C)C)c(=N)c32)cc1 (stereo not drawn)	EWS-Fli block 63.3
COc1ccc(CN(C)C[C@@H]2OCCCC[C@@H](C)Oc3ccc(NC(=O)Nc4ccc(C(F)(F)F)cc4)cc3C(=O)N([C@H](C)CO)C[C@@H]2C)cc1	none (no result: FXN GAA850 act)
O=C(Cc1csc(Nc2nc(=S)[nH]c3ccccc23)n1)NCCCN1CCN(c2ccccc2F)CC1	PAX8 inh HTS 65
COc1cccc(/C=C2\SC(=S)N(CCCC(=O)N(CCO)c3ccccc3)C2=O)c1	PAX8 inh HTS 65.0
COCC(=O)Nc1ccc2c(c1)C(=O)N(C)C[C@H](OC)[C@@H](C)CN(C(=O)Cc1ccccn1)[C@H](C)CO2	none (no result: FXN GAA850 act, HIV Env fusion)
COc1ccc(OC)c(-c2cc(-c3cccnc3)nc(N)c2C#N)c1	CFTR F508del cor 9.0, EWS-Fli block 56
